# According to the supplement of paper PMC7411640:
# Where a name gives a salt, the structure may show the parent alone.
# System: MDA-MB-468
# Experiment: phospho-S6 immunofluorescence (DAPI-normalised), per-plate z-score; higher = higher phospho-S6 signal (less pathway suppression)
# Conditions: co-treatment: GDC0941 450 nM; 24 h
# Description: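 GPCR-targeted compound library (MedChemExpress HY-L006) tested on MDA-MB-468 PTEN-null TNBC cells in 384-well plates at 0.1, 1 or 10 uM, combined with vehicle, GDC0941 450 nM or lapatinib 1 uM, for 24 h. Phospho-S6 (S240/244) immunofluorescence normalised to DAPI and expressed as a per-plate z-score; values are the mean of biological triplicates.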
row,Compound,phospho-S6 immunofluorescence (z-score)
1,CN(C)C(=O)CCSC(SCCC(=O)O)c1cccc(/C=C/c2ccc3ccc(Cl)cc3n2)c1 (configuration not stated) [MK-571 (sodium salt)] (compound 10 µM),-0.65
2,COc1ccc(CCN2CCN(CCCc3ccccc3)CC2)cc1OC [SA4503 (dihydrochloride)] (compound 10 µM),0.13
3,Cc1c(Cc2ccc3ccccc3n2)c2cc(F)ccc2n1CC(=O)O (compound 10 µM),0
4,O=C(O)CCc1ccc(NCc2cccc(Oc3ccccc3)c2)cc1 (compound 10 µM),-0.04
5,COc1ccc2c(c1OC)C(=O)O[C@@H]2[C@H]1c2c(cc3c(c2OC)OCO3)CCN1C [Noscapine] (compound 10 µM),0.49
6,C[C@H](Nc1cc(NS(=O)(=O)N2CCC2)nc(SCc2cccc(F)c2F)n1)[C@@H](O)CO (compound 10 µM),-1.17
7,CCNC1(C(N)=O)CCN(c2ncnc3c2nc(-c2ccccc2Cl)n3-c2ccc(Cl)cc2)CC1 [Otenabant] (compound 10 µM),-1.75
8,CCCN[C@@H]1CCc2nc(N)sc2C1 [Dexpramipexole (dihydrochloride)] (compound 10 µM),1.16
9,CC(C)C[C@H](NC(=O)CNC(=O)[C@H](Cc1ccc(O)cc1)NC(=O)[C@H](CO)NC(=O)[C@H](Cc1c[nH]c2ccccc12)NC(=O)[C@H](Cc1cnc[nH]1)NC(=O)[C@@H]1CCC(=O)N1)C(=O)N[C@@H](CCCNC(=N)N)C(=O)N1CCC[C@H]1C(=O)NCC(N)=O [Gonadorelin (acetate)] (compound 10 µM),-0.45
10,CC(=O)Oc1cc(C(C)C)c(OCCN(C)C)cc1C [Moxisylyte (hydrochloride)] (compound 10 µM),0.49
11,CCOC(=O)N1CCC(=C2c3ccc(Cl)cc3CCc3cccnc32)CC1 [Loratadine] (compound 10 µM),-1.77
12,C[C@]12CCC(=O)C=C1CC[C@@H]1[C@@H]2CC[C@@]2(C)[C@H]1CC[C@]2(O)C(=O)CO [Cortodoxone] (compound 10 µM),-0.95
13,CCC/N=C1\S/C(=C\c2ccc(OC[C@H](O)CO)c(Cl)c2)C(=O)N1c1ccccc1C [Ponesimod] (compound 10 µM),-0.8
14,CC(C)COc1ccc(CNC(=O)N(Cc2ccc(F)cc2)C2CCN(C)CC2)cc1 [Pimavanserin tartrate] (compound 10 µM),-3.99
15,COc1ccccc1N1CCN(CCN(C(=O)C2CCCCC2)c2ccccn2)CC1 (compound 10 µM),-0.49
16,CN1CCN(CCCN2c3ccccc3Sc3ccc(C(F)(F)F)cc32)CC1 [Trifluoperazine (dihydrochloride)] (compound 10 µM),-4.47
17,Cc1nc(C#Cc2cccnc2)cs1 [MTEP (hydrochloride)] (compound 10 µM),-0.31
18,COc1ccc(S(=O)(=O)Nc2c(C)cc(C)cc2C)cc1 (compound 10 µM),0.04
19,COc1ccc(/C=C/C(=O)Nc2ccccc2C(=O)O)cc1OC [Tranilast (trans-)] (compound 10 µM),0.32

row,Compound,phospho-S6 immunofluorescence (z-score)
1,Oc1ccc(C2CNCCc3c2cc(O)c(O)c3Cl)cc1 (configuration not stated) [Fenoldopam (mesylate)] (compound 10 µM),1.13
2,C[C@@H](O)[C@@H]1NC(=O)[C@H](CCCCN)NC(=O)[C@@H](Cc2c[nH]c3ccccc23)NC(=O)[C@H](Cc2ccccc2)NC(=O)[C@@H](NC(=O)[C@H](N)Cc2ccccc2)CSSC[C@@H](C(=O)N[C@H](CO)[C@@H](C)O)NC1=O [Octreotide (acetate)] (compound 10 µM),0.59
3,CN(C)CCC=C1c2ccccc2C=Cc2ccccc21 [Cyclobenzaprine (hydrochloride)] (compound 10 µM),0.8
4,CN(C)[C@@H]1CCc2[nH]c3ccc(NC(=O)c4ccc(F)cc4)cc3c2C1 (compound 10 µM),0.67
5,CN(C)N(C)C(=O)[C@@]1(Cc2ccccc2)CCCN(C(=O)[C@@H](Cc2c[nH]c3ccccc23)NC(=O)C(C)(C)N)C1 [Anamorelin (hydrochloride)] (compound 10 µM),-1.14
6,CCCC(=O)Nc1ccc(OCC(O)CNC(C)C)c(C(C)=O)c1 (configuration not stated) [Acebutolol (hydrochloride)] (compound 10 µM),1.02
7,CC(C)C[C@H](NC(=O)[C@@H](COC(C)(C)C)NC(=O)[C@H](Cc1ccc(O)cc1)NC(=O)[C@H](CO)NC(=O)[C@H](Cc1c[nH]c2ccccc12)NC(=O)[C@H](Cc1cnc[nH]1)NC(=O)[C@@H]1CCC(=O)N1)C(=O)N[C@@H](CCCNC(=N)N)C(=O)N1CCC[C@H]1C(=O)NNC(N)=O [Goserelin (acetate)] (compound 10 µM),-1.26
8,CC1OC2(CS1)CN1CCC2CC1 (configuration not stated) [Cevimeline (hydrochloride hemihydrate)] (compound 10 µM),0.65
9,CC(=O)[C@H]1CC[C@H]2[C@@H]3CC=C4C[C@@H](O)CC[C@]4(C)[C@H]3CC[C@]12C [Pregnenolone] (compound 10 µM),1.58
10,CCN(CC)CC#CCOC(=O)C(O)(c1ccccc1)C1CCCCC1 (configuration not stated) [Oxybutynin] (compound 10 µM),-0.77
11,CN1CCN(C2=Nc3ccccc3Oc3ccc(Cl)cc32)CC1 [Loxapine] (compound 10 µM),0.6
12,NCCCC[C@H](NC(=O)[C@@H]1CCCN1C(=O)[C@@H]1CSSC[C@H](NC(=O)CNC(=O)CNC(=O)CN)C(=O)N[C@@H](Cc2ccc(O)cc2)C(=O)N[C@@H](Cc2ccccc2)C(=O)N[C@@H](CCC(N)=O)C(=O)N[C@@H](CC(N)=O)C(=O)N1)C(=O)NCC(N)=O [Terlipressin] (compound 10 µM),0.05
13,CCOC(=O)N1CCC(NCCNC(=O)c2ccccc2C)CC1 (compound 10 µM),0.96
14,N=C(N)NCCC[C@@H](NC(=O)[C@@H]1CCCN1C(=O)[C@@H]1CSSCCC(=O)N[C@@H](Cc2ccc(O)cc2)C(=O)N[C@@H](Cc2ccccc2)C(=O)N[C@@H](CCC(N)=O)C(=O)N[C@@H](CC(N)=O)C(=O)N1)C(=O)NCC(N)=O [Desmopressin (Acetate)] (compound 10 µM),0.16
15,COc1ccc(C2CC(c3ccccc3)=NN2c2ccc(S(N)(=O)=O)cc2)cc1 (configuration not stated) (compound 10 µM),-3.22
16,CN(C)CCC(c1ccccc1)c1ccccn1 (configuration not stated) [Pheniramine (Maleate)] (compound 10 µM),0.09
17,OC(CCCN1CCCCC1)(c1ccccc1)c1ccccc1 [Diphenidol (hydrochloride)] (compound 10 µM),0.19
18,C/C(=N\NC(=O)C(NC(=O)c1ccccc1)c1n[nH]c(=O)c2ccccc12)c1cccc(Br)c1 (configuration not stated) (compound 10 µM),0.96
